HIV RNase H inh-1 – inhibitors of HIV-1 reverse transcriptase RNase H; P04585; RT-RNase H RNA/DNA duplex cleavage, fluorescence; inhibition, % at 10 µM; hit rate 1.9% among 65,000; in the data active means inhibition above about 50%
HIV RNase H inh-2 – confirmation of HIV-1 reverse transcriptase RNase H inhibitors; shares compounds with HIV RNase H inh-1; Recombinant RT RNase H, fluorescent RNA/DNA duplex cleavage; inhibition, % at 10 µM; hit rate 39% among 1,000; AID 651; in the data active means inhibition above about 48%; inconclusive means no clear call, values can overlap the other calls
* marks the source's active call; other numbers are inactive results; u = inconclusive. The full list was thinned out, with hits kept by preference.

SMILES	HIV RNase H inh-1	others
Cc1ccc(NC(=O)Cc2nc(CSc3nnc(-c4ccc5c(c4)OCO5)o3)cs2)cc1	5
COc1ccc(-c2nc3ccccc3s2)cc1O	-21
Cc1cccc(NC(=O)N2CCC(NC(=O)c3ccccc3C)CC2)c1	-3
O=c1cc(CSc2nnc(COc3ccccc3Cl)o2)nc2sccn12	-33
Nc1cc(-c2ccco2)no1	-2
CCc1c(C)nc(N2CCOCC2)[nH]c1=O	-1
c1ccc(-c2ccc(-c3ccccn3)nn2)nc1	83*	HIV RNase H inh-2=77*
COc1cccc(C(c2sc3nc(C)nn3c2O)N2CCc3ccccc3C2)c1 (stereo unspecified)	81*	HIV RNase H inh-2=-1
CCOc1ccccc1N(C(=O)CNC(=O)c1ccco1)C(C(=O)NC(C)(C)C)c1ccncc1 (stereo unspecified)	-12
Cc1ccc(C2CC(=O)NC(SCCC(C)C)=C2C#N)cc1 (stereo unspecified)	65*	HIV RNase H inh-2=10
CCOC(=O)c1ccc(NC(=O)CCC(=O)OC)cc1	24
Cc1cccc(NC(=O)CSc2nnc(-c3ccncc3)n2C)c1	-4
CCN1CCN(c2nc(SC)nc3sc4c(c23)CC(C)(C)OC4)CC1	-5
Cc1ccc(C2NC(=O)c3c(sc4c3CCN(C)C4)N2)o1 (stereo unspecified)	0
COc1ccc(C2/C(=C(\O)c3cc(C)ccc3C)C(=O)C(=O)N2CCN(C)C)cc1OC (stereo unspecified)	-2
COc1cc(C2C(C#N)=C(N)Oc3n[nH]c(C)c32)cc2c1OCO2 (stereo unspecified)	3
CCOc1cc2[nH]c(=O)n(CCCCC(=O)NC3CCCCCC3)c(=O)c2cc1OCC	-5
Cc1ccc(NC(=O)CCn2cccc2)cc1Cl	-15
COc1ccc(S(=O)(=O)N2CCCC2C(=O)Nc2ccc(C(C)=O)cc2)cc1 (stereo unspecified)	-3
Cc1cc(C)nc(/N=c2/ssnc2Cl)c1	84*	HIV RNase H inh-2=15
CC1CCCC(NC(=O)c2ccc3c(=O)n(CC4CCCO4)c(=O)[nH]c3c2)C1C (stereo unspecified)	5
Cc1cc(O)c(C(C)C)cc1N=C1CSC(=O)N1	67*	HIV RNase H inh-2=u
O=C1CC(NCc2ccncc2)C(=O)N1c1ccc(Cl)cc1 (stereo unspecified)	-1
Nc1ccc(-c2nc3ccc(-c4nc5ccccc5o4)cc3[nH]2)cc1	73*	HIV RNase H inh-2=40
CCCOc1ccc(C(=O)Nn2c(C)nc3ccccc3c2=O)cc1	72*	HIV RNase H inh-2=-5
SMILES	HIV RNase H inh-1	others
CCSc1ccccc1C(=O)Nc1nncs1	56*	HIV RNase H inh-2=18
OCCn1c(CSc2nnc(-c3ccco3)n2-c2ccccc2)nc2ccc(Cl)cc21	80*	HIV RNase H inh-2=1
CCCOc1ccc(C2C(C#N)=C(N)Oc3nc[nH]c(=O)c32)cc1OC (stereo unspecified)	-10
CCCN1C(=O)c2ccc(C(=O)NC3CCCCC3)cc2C1=O	6
C/C(=N\n1nnnc1Nc1ccccc1)c1ccc(N)cc1	-14
CCOc1ccc(-n2c(SCC(N)=O)nc3c(c2=O)SCC3)cc1	10
CS(=O)(=O)N(CC(=O)NCc1ccco1)c1ccc(Cl)c(C(F)(F)F)c1	-5
Clc1ccc2nc(N3CCN(c4ccccc4)CC3)sc2c1	12
COCCn1nnnc1C(c1ccc(O)c(OC)c1)N1CCc2ccccc2C1 (stereo unspecified)	61*	HIV RNase H inh-2=-3
CCOC(=O)c1cc2c(ccn2C)n1CC(=O)N1CCC(Cc2ccccc2)CC1	-1
O=C(NCC(=O)N(CC1CCCO1)C(C(=O)NC1CCCCC1)c1ccc(F)cc1)c1ccco1 (stereo unspecified)	7
COC(=O)c1ccc(N2C(=O)CC(NCc3ccccc3)C2=O)cc1 (stereo unspecified)	-7
CCc1nnc(NC(=O)Cn2nc(-c3ccccc3OC)ccc2=O)s1	-7
CCOC(=O)c1c(NC(=O)COC(=O)c2c(C)noc2C)sc2c1CCC2	4
COc1cc(C(=O)Nc2cc(-c3nc4cc(C)ccc4o3)ccc2C)cc(OC)c1OC	8
Cc1ccc2[nH]c(C)c(CN(C)C3CCN(C)CC3)c(=O)c2c1	12
Cc1ccc(-c2nnn(CC(=O)NCCc3ccc4c(c3)OCO4)n2)o1	-8
CC(C)(C)NC(=O)CSc1nccn1Cc1ccccc1	1
CC1Cc2ccccc2N1C(=O)CCn1c(=O)sc2ccccc21 (stereo unspecified)	-28
CC12C(=O)N(c3nccs3)C(=O)C1C1C=CC2C1 (stereo unspecified)	-3
COc1ccc(S(=O)(=O)Nc2ccc(O)c3ccccc23)cc1	92*	HIV RNase H inh-2=57*
NC(=O)c1cc(Cc2ccccc2)sc1NC(=O)c1ccco1	89*	HIV RNase H inh-2=31
c1ccc(-c2nn3c(-c4ccco4)nnc3s2)nc1	-3
O=C(NCCNCCO)c1c(O)c2cccc3c2n(c1=O)CCC3	-8
COCCCn1c(C)nc2c(c1=O)c1nc3ccccc3nc1n2CCc1ccccc1	-17
SMILES	HIV RNase H inh-1	others
O=C(NC1CCCCC1)C1CCCN1S(=O)(=O)c1cccc2nsnc12 (stereo unspecified)	-1
Cc1ccc(OCc2nnc(SCC(=O)NC3CCCCC3)n2C)cc1	-1
C/C=C/Cn1c(SCc2ccccc2)nc2c1c(=O)[nH]c(=O)n2C	50*	HIV RNase H inh-2=2
N#Cc1c(N)n[nH]c1-c1cc2c([nH]1)CCCC2	2
Nn1c(-c2ccccn2)nnc1-c1ccccn1	-8
Cc1cccc(-n2ccnc2SCC(=O)Nc2cc(C)on2)c1	-43
CCc1ccc2oc(=O)cc(CN3CCN(c4ccc(F)cc4)CC3)c2c1	11
CCOC(=O)CN1C(=O)C(O)(C2CCc3ccccc3C2=O)c2ccccc21 (stereo unspecified)	-5
Cc1oc(C)c2c(=O)ccc3c(c12)OC(N)=C(C#N)C3c1ccccc1Cl (stereo unspecified)	-8
CCn1nnnc1NCc1cccn1C	2
COc1ccccc1-c1c(C#N)c(SCC(=O)N2CCCC2)nc(C)c1C(N)=O	65*	HIV RNase H inh-2=-2
CCOC(=O)C1=C(CC)OC(N)=C(C#N)C1c1cc(OC)ccc1OC (stereo unspecified)	-28
Cc1nc2cc(C(=O)N3CCC4(CC3)OCCO4)ccc2n1-c1cccc(F)c1	-15
COc1ccccc1-c1nc2s/c(=C\c3cccs3)c(=O)n2n1	-1
O=C(Nc1ccccc1F)N(CCCN1CCOCC1)Cc1cc2cc3c(cc2[nH]c1=O)OCCO3	-12
COc1ccc(C(=S)N(C)C)cc1OC	87*	HIV RNase H inh-2=58*
Cc1cc(C)cc(N(CC(=O)N2CCN(Cc3ccccc3)CC2)S(=O)(=O)c2c(C)noc2C)c1	-4
Cn1ccnc1P(=S)(c1nccn1C)c1nccn1C	-6
COc1ccc(CCC(=O)N2CCc3ccccc32)cc1	-40
C=CCOc1ccc2ccccc2c1CNc1ncn[nH]1	-5

From PubChem BioAssay
